Shown is part of a subset that was picked to be rich in hits.
IDE exosite inh – displaces the probe from the exo-site of human IDE. P14735. purified IDE, FL-6b probe fluorescence polarization; active compounds read low. z-score at 20 µM. 6.3% of 17,000 active;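 active means z-score of -3 or lower, meaning strong loss of probe binding signal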;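 further: His-tagged human IDE residues 42-1019 made in E. coli with 30 nM FL-6b probe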
Target sequence (P14735 42-1019 limits assumed): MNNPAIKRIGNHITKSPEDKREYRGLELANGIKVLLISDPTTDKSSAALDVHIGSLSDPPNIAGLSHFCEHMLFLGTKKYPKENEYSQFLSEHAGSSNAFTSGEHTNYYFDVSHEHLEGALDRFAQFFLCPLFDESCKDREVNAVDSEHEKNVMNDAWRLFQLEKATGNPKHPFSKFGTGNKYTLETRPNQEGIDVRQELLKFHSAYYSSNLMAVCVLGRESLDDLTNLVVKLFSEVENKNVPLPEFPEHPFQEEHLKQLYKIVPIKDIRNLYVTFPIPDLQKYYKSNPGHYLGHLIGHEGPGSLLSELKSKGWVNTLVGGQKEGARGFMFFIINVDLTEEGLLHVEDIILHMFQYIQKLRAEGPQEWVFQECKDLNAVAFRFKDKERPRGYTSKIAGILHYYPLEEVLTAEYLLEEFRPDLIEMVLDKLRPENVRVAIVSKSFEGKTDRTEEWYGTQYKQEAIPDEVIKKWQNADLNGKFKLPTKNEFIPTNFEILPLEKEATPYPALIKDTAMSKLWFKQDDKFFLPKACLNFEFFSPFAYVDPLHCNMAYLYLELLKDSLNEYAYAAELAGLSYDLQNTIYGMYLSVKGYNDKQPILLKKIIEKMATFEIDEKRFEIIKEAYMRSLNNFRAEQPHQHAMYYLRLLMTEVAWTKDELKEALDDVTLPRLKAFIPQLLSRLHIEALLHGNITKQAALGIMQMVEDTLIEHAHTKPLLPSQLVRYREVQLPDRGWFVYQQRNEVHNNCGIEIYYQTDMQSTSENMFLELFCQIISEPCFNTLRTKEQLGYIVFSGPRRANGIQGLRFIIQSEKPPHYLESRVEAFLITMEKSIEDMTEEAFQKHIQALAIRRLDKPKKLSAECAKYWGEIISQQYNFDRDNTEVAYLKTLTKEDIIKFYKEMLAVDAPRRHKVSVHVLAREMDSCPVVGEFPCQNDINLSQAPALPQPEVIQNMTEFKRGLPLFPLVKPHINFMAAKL
* = called active by the depositor; ! = a repeat was not active.

SMILES	IDE exosite inh
COc1ccccc1C(=O)N1C[C@@H]2[C@H](c3ccccc31)[C@H](CO)N2C(=O)Cc1ccccc1	0.263
COCC(=O)N1[C@@H](C#N)[C@@H](c2ccc(C#Cc3ccccc3F)cc2)[C@@H]1CO	0.638
COCC#Cc1ccc([C@H]2[C@H](CO)N3C(=O)CN(C(=O)c4ccncc4)C[C@@H]23)cc1	0.116
COc1ccccc1-c1ccc([C@H]2[C@H]3CN(S(=O)(=O)c4cn(C)cn4)CCCCN3[C@H]2CO)cc1	0.557
O=C(Cc1cccnc1)N1CC(=O)N2[C@@H](CO)[C@H](c3ccc(/C=C/c4ccccc4)cc3)[C@@H]2C1	-2.73
O=C(Nc1ccccc1F)N1CCCCN2[C@H](CO)[C@@H](c3ccc(C#Cc4cccnc4)cc3)[C@H]2C1	-2.06
COc1cccc(S(=O)(=O)N2CCCCN3[C@H](CO)[C@@H](c4ccc(-c5cccnc5)cc4)[C@@H]3C2)c1	-3.53*
O=C(C1CCCCC1)N1CC(=O)N2[C@H](CO)[C@H](c3ccc(-c4cccnc4)cc3)[C@H]2C1	-4.75*
CNC[C@@H]1OCCCC[C@H](C)Oc2ccc(NC(=O)Nc3ccc(OC)cc3)cc2C(=O)N([C@@H](C)CO)C[C@@H]1C	0.613
O=C(Cc1ccccn1)N1CC(=O)N2[C@@H](CO)[C@@H](c3ccc(C#CC4CC4)cc3)[C@@H]2C1	0.964
O=C(C1CCOCC1)N1CC(=O)N2[C@H](C1)[C@H](c1ccc(Br)cc1)[C@@H]2CO	3.08
O=C(C1CCCCC1)N1CC(=O)N2[C@@H](CO)[C@H](c3ccc(-c4cccnc4)cc3)[C@@H]2C1	1.43
CO[C@@H]1CN(C)C(=O)c2cc(NC(C)=O)ccc2OC[C@@H](C)N(C(=O)Cc2ccccn2)C[C@H]1C	0.571
C/C=C/c1ccc([C@@H]2[C@@H](CO)N(Cc3cccc(F)c3)C23CN(C(C)=O)C3)cc1	0.2
OC[C@H]1[C@H](c2ccc(C#Cc3ccccc3)cc2)[C@@H]2CN(Cc3cncnc3)CCCCN12	-4.48*
COc1ccc(S(=O)(=O)N(C)C[C@H]2Oc3ccc(NC(=O)Nc4ccc(C(F)(F)F)cc4)cc3C(=O)N([C@@H](C)CO)C[C@@H]2C)cc1	1.25
Cc1ccc(-c2ccc([C@H]3[C@H](CO)N4C(=O)CN(C(=O)Cc5ccccn5)C[C@@H]34)cc2)cc1	0.214
Cc1cccc(-c2ccc([C@@H]3[C@@H](CO)N4CCCCN(S(=O)(=O)c5cn(C)cn5)C[C@@H]34)cc2)c1	-17.5*
O=C(CC1CC1)N1CC(=O)N2[C@@H](CO)[C@@H](c3ccc(C#Cc4ccc(F)cc4)cc3)[C@@H]2C1	2.45
Cn1cnc(S(=O)(=O)N2CCCCN3[C@H](CO)[C@H](c4ccc(-c5ccccc5F)cc4)[C@@H]3C2)c1	-1.2
COc1ccc2c3c([nH]c2c1)[C@H](CO)NCC31CN(C(=O)Nc2c(C)noc2C)C1	1.33
CCC(=O)N1CC(=O)N2[C@H](C1)[C@H](c1ccc(C#CCc3ccccc3)cc1)[C@@H]2CO	0.49
C[C@@H]1CN([C@@H](C)CO)C(=O)c2cc(/C=C/c3ccccc3)cnc2O[C@H]1CN(C)S(=O)(=O)c1ccccc1F	-3.39*
C/C=C/c1ccc(C2[C@H]3CNC[C@@H]2N3S(=O)(=O)c2cn(C)cn2)cc1 (stereo partly drawn)	3.9
Cc1ccc(-c2ccc([C@H]3[C@@H](CO)N4C(=O)CN(C(=O)c5ccc(F)cc5)C[C@H]34)cc2)cc1	1.24
SMILES	IDE exosite inh
O=C1CN(Cc2ccc(F)cc2)C[C@H]2[C@H](c3ccc(-c4ccccc4F)cc3)[C@@H](CO)N12	-1.24
Cc1cccc(S(=O)(=O)N2C[C@H]3[C@@H](c4ccccc42)[C@H](CO)N3C(=O)c2ccccc2)c1	-0.562
COc1cc(CN2[C@@H]3CNC[C@H]2C3c2ccc(/C=C/c3ccccc3)cc2)cc(OC)c1 (stereo partly drawn)	-5.51*!
COC(=O)c1ccc(CN2CC(=O)N3[C@@H](CO)[C@H](c4ccc(-c5ccccc5)cc4)[C@@H]3C2)cc1	1.71
O=C(c1cccc(F)c1)N1CC(=O)N2[C@H](CO)[C@H](c3ccc(/C=C/c4ccccc4)cc3)[C@@H]2C1	-2.7
Cn1cnc(S(=O)(=O)N2CCCCN3[C@H](CO)[C@H](c4ccc(-c5ccccc5)cc4)[C@H]3C2)c1	-0.561
COc1ccc(-c2ccccc2[C@H]2[C@@H](C#N)N(C(=O)C3CCCCC3)[C@H]2CO)cc1	3.47
CC(=O)N1CCCCN2[C@H](C1)[C@@H](c1ccc(C#Cc3ccccc3F)cc1)[C@@H]2CO	-4.45*
Cn1cnc(S(=O)(=O)N2CCCCN3[C@@H](CO)[C@@H](c4ccc(-c5ccccc5F)cc4)[C@@H]3C2)c1	-5.63*
O=C(Cc1ccccn1)N1CC(=O)N2[C@@H](CO)[C@H](c3ccc(-c4ccccc4)cc3)[C@@H]2C1	-1.49
CC(=O)N1CCCCN2[C@@H](CO)[C@H](c3ccc(C#Cc4ccccc4F)cc3)[C@@H]2C1	-0.289
Cc1ccccc1-c1ccc([C@H]2[C@@H](CO)N3C(=O)CN(C(=O)c4ccccc4)C[C@@H]23)cc1	-8.25*
CO[C@@H]1CN(C)C(=O)c2ccc(NS(=O)(=O)c3cccc(Cl)c3)cc2OC[C@@H](C)N(C(=O)Cc2cccnc2)C[C@H]1C	0.545
CS(=O)(=O)N1CCCCN2[C@H](CO)[C@H](c3ccc(C4=CCCC4)cc3)[C@@H]2C1	2.05
